Reference: PubChem BioAssay (NCATS)
Results filed as inconclusive are left out. Active and inactive are the calls of the source. The call rests on the fitted dose curve; in most records, active means well fitted cell-killing curve with a large enough effect; inconclusive means small, poorly fitted or top-dose-only effect, or effect the other way; inactive means flat fitted curve, though single readings scatter. Where a SMILES comes first, the peptide text is derived from it. The star is where a group is joined. Cbz = O=C(OCc1ccccc1)*; CH2F = FC*

How the values were obtained:
Assay in all cases: Primary qHTS to identify gynecologic anti-cancer compounds using libraries of approved drugs and bioactive compounds (AID 1345084); further: nearly all actives have a fitted effect of over 55% in size
C33A = conditions: Gynecologic cancer cell panel viability, ATPlite luminescence, 48 h; series mostly up to 57.5 µM
Outline: (§1)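 In this quantitative HTS, cell killing is estimated from loss of ATP-dependent luciferase light. Cells see five compound concentrations over a 48 h exposure.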

CAOV3 = conditions: Gynecologic cancer cell panel viability, ATPlite luminescence, 48 h; series mostly up to 57.5 µM
Outline: as §1

CASKI = conditions: Gynecologic cancer cell panel viability, ATPlite luminescence, 48 h; series mostly up to 57.5 µM
Outline: as §1

Es-2 = conditions: Gynecologic cancer cell panel viability, ATPlite luminescence, 48 h; series mostly up to 57.5 µM
Outline: as §1

HeLa = conditions: Gynecologic cancer cell panel viability, ATPlite luminescence, 48 h; series mostly up to 57.5 µM
Outline: as §1

Hek293T = conditions: Gynecologic cancer cell panel viability, ATPlite luminescence, 48 h, control line for the selectivity index; series mostly up to 57.5 µM
Outline: as §1

JEG-3 = conditions: Gynecologic cancer cell panel viability, ATPlite luminescence, 48 h; series mostly up to 57.5 µM
Outline: as §1

OV90 = conditions: Gynecologic cancer cell panel viability, ATPlite luminescence, 48 h; series mostly up to 57.5 µM
Outline: as §1

PA-1 = conditions: Gynecologic cancer cell panel viability, ATPlite luminescence, 48 h; series mostly up to 57.5 µM
Outline: as §1

SKOV3 = conditions: Gynecologic cancer cell panel viability, ATPlite luminescence, 48 h; series mostly up to 57.5 µM
Outline: as §1

Tov-21-G = conditions: Gynecologic cancer cell panel viability, ATPlite luminescence, 48 h; series mostly up to 57.5 µM
Outline: as §1

Tov112D = conditions: Gynecologic cancer cell panel viability, ATPlite luminescence, 48 h; series mostly up to 57.5 µM
Outline: as §1
On the % scale 0 is the no-effect control and ±100 the full control effect.

CC1(C)C(=O)N2c3ccccc3C(O)(CC(C(=O)O)n3cnc4ccccc4c3=O)C2N1O (stereo not drawn)
inactive: Potency (C33A) | Potency (CAOV3) | outcome (CASKI) | Potency (Es-2) | Potency (HeLa) | Potency (Hek293T) | Potency (JEG-3) | Potency (OV90) | Potency (PA-1) | Potency (SKOV3) | Potency (Tov-21-G) | Potency (Tov112D)

CC1(C(=O)O)CCCC2(C)C3CCC4CC3(CCC12)CC4C(=O)O (stereo not drawn)
inactive: Potency (C33A) | Potency (CAOV3) | outcome (CASKI) | Potency (Es-2) | Potency (HeLa) | Potency (Hek293T) | Potency (JEG-3) | Potency (OV90) | Potency (PA-1) | Potency (SKOV3) | Potency (Tov-21-G) | Potency (Tov112D)

CC(=O)N[C@H]1[C@H](O[C@H]2CC[C@]3(C)C4CC=C5[C@@H]6CC(C)(C)CC[C@]6(C(=O)O)[C@H](O)C[C@@]5(C)[C@]4(C)CC[C@H]3C2(C)C)O[C@H](CO)[C@@H](O)[C@@H]1O (stereo partly drawn)
inactive: Potency (C33A) | Potency (CAOV3) | outcome (CASKI) | Potency (Es-2) | Potency (HeLa) | Potency (Hek293T) | Potency (JEG-3) | Potency (OV90) | Potency (PA-1) | Potency (SKOV3) | Potency (Tov-21-G) | Potency (Tov112D)

C=C1CCC2C(C)(C)CC(O)CC2(C)C1CCC(C)CC(=O)O (stereo not drawn)
inactive: Potency (C33A) | Potency (CAOV3) | outcome (CASKI) | Potency (Es-2) | Potency (HeLa) | Potency (Hek293T) | Potency (JEG-3) | Potency (OV90) | Potency (PA-1) | Potency (SKOV3) | Potency (Tov-21-G) | Potency (Tov112D)

CC(=O)OC(C)(C)/C=C/C(=O)[C@](C)(O)C1[C@H](O)C[C@@]2(C)[C@@H]3CC=C4[C@@H](C[C@H](O[C@@H]5O[C@H](CO)[C@@H](O)[C@H](O)[C@H]5O)C(=O)C4(C)C)[C@]3(C)C(=O)C[C@]12C (stereo partly drawn)
inactive: Potency (C33A) | Potency (CAOV3) | outcome (CASKI) | Potency (Es-2) | Potency (HeLa) | Potency (Hek293T) | Potency (JEG-3) | Potency (OV90) | Potency (PA-1) | Potency (SKOV3) | Potency (Tov-21-G) | Potency (Tov112D)

O=C1C(Cl)=C(N2CCOCC2)C(=O)N1c1ccc(Cl)c(Cl)c1
inactive: Potency (C33A) | Potency (CAOV3) | outcome (CASKI) | Potency (Es-2) | Potency (HeLa) | Potency (Hek293T) | Potency (JEG-3) | Potency (OV90) | Potency (PA-1) | Potency (SKOV3) | Potency (Tov-21-G) | Potency (Tov112D)

CC1=C2CC(O)(C(C)(C)O)C(O[C@@H]3O[C@H](CO)[C@@H](O)[C@H](O)[C@H]3O)CC(C)C2CC1=O (stereo partly drawn)
inactive: Potency (C33A) | Potency (CAOV3) | outcome (CASKI) | Potency (Es-2) | Potency (HeLa) | Potency (Hek293T) | Potency (JEG-3) | Potency (OV90) | Potency (PA-1) | Potency (SKOV3) | Potency (Tov-21-G) | Potency (Tov112D)

CC(=O)O[C@@H]1[C@@H](O)[C@H](C)O[C@@H](O[C@H]2[C@@H]3C=CO[C@@H](O[C@@H]4O[C@H](CO)[C@@H](O)[C@H](O)[C@H]4OC(C)=O)[C@@H]3[C@@]3(CO)O[C@@H]23)[C@@H]1OC(=O)/C=C/c1ccc(O)cc1
inactive: Potency (C33A) | Potency (CAOV3) | outcome (CASKI) | Potency (Es-2) | Potency (HeLa) | Potency (Hek293T) | Potency (JEG-3) | Potency (OV90) | Potency (PA-1) | Potency (SKOV3) | Potency (Tov-21-G) | Potency (Tov112D)

NC1=NC2(c3cc(NC(=O)c4ccc(F)cn4)ccc3F)COCC2CS1 (stereo not drawn)
inactive: Potency (C33A) | Potency (CAOV3) | outcome (CASKI) | Potency (Es-2) | Potency (HeLa) | Potency (Hek293T) | Potency (JEG-3) | Potency (OV90) | Potency (PA-1) | Potency (SKOV3) | Potency (Tov-21-G) | Potency (Tov112D)

O=C(OC[C@H]1O[C@H](O[C@]2(CO)O[C@H](CO)[C@@H](O)[C@@H]2O)[C@H](O)[C@@H](O)[C@@H]1O)c1ccc(O)cc1
inactive: Potency (C33A) | Potency (CAOV3) | outcome (CASKI) | Potency (Es-2) | Potency (HeLa) | Potency (Hek293T) | Potency (JEG-3) | Potency (OV90) | Potency (PA-1) | Potency (SKOV3) | Potency (Tov-21-G) | Potency (Tov112D)

CC1(CO)CCCC2(C)C1C(OC(=O)c1ccccc1)CC1C(=O)OCC12O (stereo not drawn)
inactive: Potency (C33A) | Potency (CAOV3) | outcome (CASKI) | Potency (Es-2) | Potency (HeLa) | Potency (Hek293T) | Potency (JEG-3) | Potency (OV90) | Potency (PA-1) | Potency (SKOV3) | Potency (Tov-21-G) | Potency (Tov112D)

COc1ccc(/C=C/C(=O)O[C@@H]2[C@@H](O[C@@H]3O[C@H](CO)[C@@H](O)[C@H](O)[C@H]3O)[C@@H](O)[C@H](O[C@H]3C4C=CO[C@@H](O[C@@H]5O[C@H](CO)[C@@H](O)[C@H](O)[C@H]5O)C4[C@@]4(CO)O[C@@H]34)O[C@H]2C)cc1 (stereo partly drawn)
inactive: activity change, negative = cytotoxicity (C33A) -3.09% [at 11.6 µM] | activity change, negative = cytotoxicity (CAOV3) -4.58% [at 11.6 µM] | activity change, negative = cytotoxicity (CASKI) 6.26% [at 11.6 µM] | activity change, negative = cytotoxicity (Es-2) 3.1% [at 11.6 µM] | activity change, negative = cytotoxicity (HeLa) 5.69% [at 11.6 µM] | activity change, negative = cytotoxicity (Hek293T) 2.2% [at 11.6 µM] | activity change, negative = cytotoxicity (JEG-3) 7.02% [at 11.6 µM] | activity change, negative = cytotoxicity (OV90) 9.16% [at 11.6 µM] | activity change, negative = cytotoxicity (PA-1) -1.37% [at 11.6 µM] | activity change, negative = cytotoxicity (SKOV3) 1.14% [at 11.6 µM] | activity change, negative = cytotoxicity (Tov-21-G) 4.96% [at 11.6 µM] | activity change, negative = cytotoxicity (Tov112D) 0.569% [at 11.6 µM]

CCCC1=CC2=C(CO1)C(=O)C(C)(O)C(OC(=O)c1c(C)cc(OC)cc1O)C2 (stereo not drawn)
inactive: Potency (C33A) | Potency (CAOV3) | outcome (CASKI) | Potency (Es-2) | Potency (HeLa) | Potency (Hek293T) | Potency (JEG-3) | Potency (OV90) | Potency (PA-1) | Potency (SKOV3) | Potency (Tov-21-G) | Potency (Tov112D)

COC(=O)CC[C@H](NC(=O)[C@H](CC(C)C)NC(=O)OCc1ccccc1)C(=O)N[C@@H](Cc1cnc[nH]1)C(=O)N[C@@H](CC(=O)OC)C(=O)CF (Cbz-LE(OMe)HD(OMe)-CH2F)
inactive: activity change, negative = cytotoxicity (C33A) 16.8% [at 11.6 µM] | activity change, negative = cytotoxicity (CAOV3) 7.02% [at 11.6 µM] | activity change, negative = cytotoxicity (CASKI) 26% [at 11.6 µM] | activity change, negative = cytotoxicity (Es-2) 0.76% [at 11.6 µM] | activity change, negative = cytotoxicity (HeLa) 6.25% [at 11.6 µM] | activity change, negative = cytotoxicity (Hek293T) 2.96% [at 11.6 µM] | activity change, negative = cytotoxicity (JEG-3) -14.9% [at 11.6 µM] | activity change, negative = cytotoxicity (OV90) 0.73% [at 11.6 µM] | activity change, negative = cytotoxicity (PA-1) -3.2% [at 11.6 µM] | activity change, negative = cytotoxicity (SKOV3) -4.39% [at 11.6 µM] | activity change, negative = cytotoxicity (Tov-21-G) 4.92% [at 11.6 µM] | activity change, negative = cytotoxicity (Tov112D) 6.4% [at 11.6 µM]
